Assay outcomes: PubChem BioAssay, The Scripps Research Institute Molecular Screening Center
CHO-K1 Ca antag = counter-screen for M1 antagonists: effect in parental CHO-K1 cells; inhibition, % at 3 µM; ATP-induced calcium, Fluo-8 fluorescence; 360,000 tested, 0.6% active;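 active means inhibition above a per-plate cutoff, the plate's mean sample inhibition plus 3 SD, cut at about 24% in these data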;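 further: 0% = DMSO plus EC80 ATP and 100% = DMSO alone without ATP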
M1 antag = antagonists of human M1 muscarinic receptor; P11229; CHO-K1 hM1, Fluo-8 calcium fluorescence, ACh EC80 antagonist; inhibition, % at 3 µM; 360,000 tested, 1.3% active; AID 588852;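 active means percent inhibition above its own plate's cutoff, namely the mean of that plate's compound wells plus 3 SD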;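 further: peak over basal fluorescence ratio during 140 s after agonist addition; 0% = ACh EC80 plus DMSO and 100% = DMSO alone without agonist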
Target sequence (P11229 whole entry, looked up): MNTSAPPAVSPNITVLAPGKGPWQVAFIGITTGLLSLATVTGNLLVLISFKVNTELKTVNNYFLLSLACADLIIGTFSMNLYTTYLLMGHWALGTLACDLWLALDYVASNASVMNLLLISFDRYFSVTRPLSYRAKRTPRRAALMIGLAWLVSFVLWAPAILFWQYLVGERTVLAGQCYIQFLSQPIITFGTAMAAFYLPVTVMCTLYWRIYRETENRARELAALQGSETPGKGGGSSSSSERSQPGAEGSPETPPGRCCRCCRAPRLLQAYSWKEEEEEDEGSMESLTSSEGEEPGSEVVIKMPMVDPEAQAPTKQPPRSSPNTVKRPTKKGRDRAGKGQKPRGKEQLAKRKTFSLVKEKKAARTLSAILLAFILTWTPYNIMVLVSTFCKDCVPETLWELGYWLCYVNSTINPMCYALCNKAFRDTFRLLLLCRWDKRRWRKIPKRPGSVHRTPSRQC
M1 PAM parental = nonselective activator or artifact in parental CHO-K1 calcium assay. ATP EC20, Fluo-8 calcium fluorescence; 0% at ATP EC20, 100% at ATP max. activation, % at 3 µM. 360,000 tested, 0.02% active;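 active means activation above the run cutoff, the mean activation of all test compounds plus 3 SD, cut at about 40% in these data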;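 further: peak over basal fluorescence ratio in a 140 s read after ATP addition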
M1 ag parental = M1 agonist counterscreen hit in parental CHO-K1 cells; Fluo-8 calcium fluorescence; scaled to maximal ATP response, vehicle zero; activation, % at 3 µM; 360,000 tested, 0.48% active; AID 602248; in the data active means activation above about 15%;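 further: untransfected CHO-K1 host cells lacking M1 receptor as counterscreen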
CHRM1 agonist = activates human CHRM1 receptor. P11229. CHO-K1 hM1, Fluo-8 calcium fluorescence, agonist mode; 0% DMSO, 100% acetylcholine EC100. activation, % at 3 µM. 360,000 tested, 0.33% active. AID 588814;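 active means activation above the run's mean compound activation plus 3 SD, cut at about 16% in these data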;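 further: peak over basal fluorescence ratio within a 140 s kinetic read after compound addition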
M1 PAM = potentiates human M1 receptor response to acetylcholine. CHO-K1 hM1, Fluo-8 calcium fluorescence, ACh EC20; 0% = ACh EC20, 100% = maximal ACh. activation, % at 3 µM. P11229. 360,000 tested, 0.088% active. AID 588819; in the data active means activation above about 19%, passing the limit was not always enough
* marks the source's active call; other numbers are inactive results; . = no result shown. The list is not random: actives were taken first. Their share in the collection is about 2.3%.

SMILES	CHO-K1 Ca antag	M1 antag	M1 PAM parental	M1 ag parental	CHRM1 agonist	M1 PAM
COc1cccc(C(=O)NCCS(=O)(=O)NCc2ccccn2)c1	5.2	-6.2	-1.9	0.1	-1.6	3.8
CC(/C=N/NC(=O)c1nn(C)c(C)c1Br)=C\c1ccccc1	-7.0	-10.9	24.8	1.3	-1.4	9.1
CCCCCCn1c(CN2CCN(CCO)CC2)nc2c1c(=O)n(C)c(=O)n2C	24.0*	-8.8	-6.8	0.1	-5.3	3.9
CN(CC1CCCN(CCc2ccccc2F)C1)C(=O)c1cc2ccccc2o1 (stereo unspecified)	-0.8	96.0*	11.2	2.0	-8.9	-30.7
CC1Cc2ccccc2N1S(=O)(=O)c1cccc(C(=O)NNC(=O)c2ccccc2F)c1 (stereo unspecified)	-10.7	2.4	6.1	3.2	-4.6	0.2
CN1CCC(N2CCN(C3CN(CCc4ccccc4)S(=O)(=O)C3)CC2)CC1 (stereo unspecified)	4.2	-7.9	15.0	1.0	-6.2	9.8
CCOC(=O)N1CCN(C(=O)c2ccc3c(=O)n(CCOC)c(=O)[nH]c3c2)CC1	11.5	28.5*	-7.7	0.2	-5.0	-7.8
Cc1cccc(C)c1NC(=O)CN(Cc1ccccc1)Cc1ccccc1	-8.7	-24.1	15.1	6.0	18.1*	1.8
COc1ccc(/C=N/NC(=O)c2ccc(-c3ccccc3)cc2)cc1O	12.7	11.3	-2.6	1.6	-4.1	-7.8
Nc1ncnc2c1ncn2[C@@H]1O[C@H](C(=O)Nc2ccc(C(=O)N3CCCCC3)cc2)[C@@H](O)[C@H]1O	-10.5	-20.9	16.9	1.6	6.4	3.0
COc1ccc(C(CCNCc2ccc(OC)c(OC)c2)c2ccc(F)cc2)cc1 (stereo unspecified)	7.5	9.5	-0.7	17.9*	-0.3	-1.9
CCCCCCCCCCOC(=O)Cn1c(COc2cccc(C)c2)[n+](C)c2ccccc21	8.8	36.2*	4.4	-0.4	8.6	-22.5
CCNC(=O)C/C(C)=N/NC(=O)C12CC3CC(CC(C3)C1)C2	24.2*	-2.4	-6.8	0.5	-0.7	7.3
COc1cc(SC)ccc1C(=O)NCCc1c[nH]c2ccccc12	0.4	-3.6	11.0	3.4	-1.6	0.7
CCN1CCN(c2ccc(NC(=O)c3ccco3)cc2Cl)CC1	0.1	16.7	3.1	-0.2	-11.7	-10.5
CN(c1ccc(F)cc1)S(=O)(=O)c1ccc(Cl)c(C(=O)Nc2ccncc2)c1	33.8*	34.2*	-23.7	9.5	-0.2	-17.8
CCN(CC)CCNC(=O)c1cc(S(=O)(=O)N2CCc3ccccc32)cn1C	14.8	23.9	13.1	5.9	-6.6	-13.6
CCCOc1ccccc1/C=C1\SC(N2CCCCC2)=NC1=O	-12.3	9.8	13.1	2.4	-4.6	-3.8
Cc1ccccc1C(=O)NC1CC2CCCC(C1)N2Cc1ccc(Cl)cc1 (stereo unspecified)	-6.2	53.9*	16.5	0.6	-10.4	-26.0
COc1cc(SC)ccc1C(=O)Nc1nccs1	-13.4	-4.0	22.3	0.9	-4.2	5.3
OC(c1ccc(F)c(F)c1)c1nc(-c2ccc(F)c(Cl)c2)cs1 (stereo unspecified)	7.2	1.9	8.9	2.2	-5.7	-2.7
O=C(c1ccccc1)C(Nc1ccccn1)c1ccccc1 (stereo unspecified)	14.4	34.6*	-22.1	-0.1	-7.6	-24.5
CC(=O)N1CCCC(c2cc(C(=O)Nc3ccccc3)no2)C1 (stereo unspecified)	34.4*	-17.5	-9.4	-0.2	-1.9	6.0
CC(C(=O)Nc1cccc([N+](=O)[O-])c1)[n+]1ccccc1 (stereo unspecified)	-2.4	-7.2	5.8	1.0	-10.1	10.6
COCCN(C(=O)COC(=O)c1cccnc1SC)c1c(N)n(Cc2ccccc2)c(=O)[nH]c1=O	-6.0	-9.6	-24.7	-0.2	1.9	16.2
SMILES	CHO-K1 Ca antag	M1 antag	M1 PAM parental	M1 ag parental	CHRM1 agonist	M1 PAM
Cc1ncc(CN2CCCC(C(=O)Nc3ccc(-c4cccc(F)c4)cc3)C2)n1C (stereo unspecified)	2.1	31.6*	0.8	5.5	-3.2	-17.6
COc1cc(C2C(C#N)=C(N)N(Nc3ccccc3)C3=C2C(=O)CC(C)(C)C3)ccc1OCc1ccccc1 (stereo unspecified)	-3.2	3.2	5.1	1.5	-2.7	3.5
NCCCC(=O)N1c2ccccc2Sc2ccccc21	-12.6	93.7*	28.1	0.5	-9.8	-27.3
C[C@@H]1CN([C@H](C)CO)C(=O)CCCn2nncc2CO[C@@H]1CN(C)S(=O)(=O)c1ccccc1C#N	-10.2	-29.0	14.6	0.1	-7.7	27.0*
COc1cccc(C(NC(C)=O)c2nc(-c3ccc(C)c(C)c3)cs2)c1 (stereo unspecified)	26.0*	-2.2	-17.0	-0.2	-1.2	3.6
Cc1ccccc1Nc1nc(N)nc(CSc2nc3ccccc3c(=O)n2C)n1	29.1*	31.0	-1.9	18.4*	8.2	-13.3
COc1ccc(NC(=O)c2sc3nc(N4CCOCC4)c4c(c3c2N)CC(C(C)C)OC4)c(OC)c1 (stereo unspecified)	14.0	-15.2	22.6	-0.5	-1.4	12.0
CCN(Cc1ccncc1)Cc1cn[nH]c1-c1cc(OC)c(OC)c(OC)c1	-5.1	4.6	-5.1	0.7	-5.6	-3.3
Cc1nn(CCO)c2nc(-c3cccs3)cc(C(F)(F)F)c12	24.0*	-4.1	-11.7	0.2	0.7	8.5
O=C(CCc1ccccc1)NC(=S)Nc1ccc2c(c1)C(=O)OC2	6.4	-3.6	3.1	15.5*	-5.2	9.1
O=c1c2ccccc2sc2ccc(C#CC3(O)CCCCC3)cc12	-9.3	4.8	1.8	-0.4	-6.8	-4.9
CCCCC1(C)NC(=S)N2N1C(=S)NC2(C)CCCC (stereo unspecified)	-9.1	-6.0	20.1	0.7	-2.9	8.9
CCN1CCN(S(=O)(=O)c2cc(OC)ccc2OC)CC1	19.8	9.6	-11.7	0.3	-4.2	-5.2
O=C(CSc1nc2[nH]ncc2c(=O)n1-c1ccccc1)NCc1cccs1	-13.5	-1.6	17.6	0.4	-4.3	3.7
O=C(NCc1ccncc1)C(=O)NCC1OCCCN1S(=O)(=O)c1cc(F)ccc1F (stereo unspecified)	5.1	5.8	-18.4	0.5	-4.0	-1.6
N/N=C(\c1ccccc1)C12CN3CN(CN(C3)C1)C2	3.9	57.8*	18.5	0.2	-9.3	-26.6
CC1CN(C)C(C)CC1OC(=O)C(c1ccccc1)c1ccccc1 (stereo unspecified)	-11.9	97.4*	18.4	1.1	-7.8	-27.0
COc1ccc(N(C)S(=O)(=O)c2cccc(C(=O)Nc3ccc(-n4cnnn4)cc3)c2)cc1	-0.9	29.0*	12.7	8.9	4.2	-13.1
